AI-2 QS modul: Vibrio harveyi AI-2 quorum sensing modulators, primary screen, JMH597 strain, luminescence/OD600 ratio | AID 2094, 2009 | Vibrio harveyi JMH597 AI-2 luminescence/OD600 ratio, 9 h; hits give low values; strain lacks LuxN and CqsS sensors; 0 = neutral-control median | actives 0.4% (n = 300,000) | activity change, % at 7.5 µM; in the data active = activity change below about -75%, passing the limit was not always enough;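 also: luminescence divided by OD600 gain over 9 h not by final OD600 alone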
HSP90 inh: HSP90 inhibitors, primary screen, cell lysate, luminescence | Heat shock protein HSP 90 (rabbit reticulocyte lysate; luciferase refolding) | Rabbit reticulocyte lysate, luciferase refolding luminescence, 3 h | inhibition, % at 5.6 µM | actives 0.91% (n = 290,000) | AID 1789, 2009;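 active = inhibition above the screen-wide mean plus 3 SD, computed separately per campaign, cut at about 16% in these data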;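 also: inhibitors lower the luminescence because luciferase stays unfolded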
PG9 binder: binders of HIV-1 gp120 antibody PG9, primary screen, biochemical, TR-FRET | actives 0.43% (n = 360,000) | HIV-1 gp120 / PG9 antibody interaction | inhibition, % at 6.7 µM | TR-FRET gp120-PG9 antibody binding | AID 624416, 2012; in the data active = inhibition above about 8.5%
HSF1 inhib: HSF1 inhibitors in luciferase reporter cells, primary screen, cell-based, NIH3T3, luminescence; NIH3T3-HGL HSE-luciferase, MG132-induced, luminescence 8 h; hits give low values; activity change, negative = inhibition, % at 7.5 µM (by protocol); actives 0.77% (n = 300,000);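 active = more than half of replicate wells show activity change below -50%, luminescence cut by over half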;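 also: luciferase reports HSF-1 transcriptional activity via heat shock element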
GAA850 FXN act: FXN promoter activators, primary screen, cell-based, luciferase luminescence, HEK293 lucGAA850 | HEK293 lucGAA850 FXN promoter luciferase reporter, 24 h; percent of 10 µM SAHA response | activation, % at 6 µM | actives 0.56% (n = 360,000) | AID 540364, 2011;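 active = activation above the average of all compounds screened plus 3 SD, cutoff fixed separately per campaign, cut at about 7.5% in these data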
SMARCA2 act: SMARCA2 (BRM) function activators, primary screen, cell-based, luminescence, high throughput. MG213 cells, MMTV-luciferase reporter, dexamethasone, overnight. actives 1% (n = 370,000). activation, % at 9.1 µM; in the data active = activation above about 7.8%
Each line names hits and unclear results; the compound was inactive in the other large screens. An excerpt weighted towards active compounds, which were near 3.4% of everything screened.

CCCCC1=CC2=C(c3ccco3)C(=O)C(C)(OC(=O)c3ccc(OC)cc3)C(=O)C2=CN1CCCN(CC)CC (stereo unspecified)	none (no result: HSP90 inh)
CCS(=O)(=O)c1ccc(N=Nc2ccc(O)c3ncccc23)c(OC)c1	HSF1 inhib -60
CCOC(=O)c1sc(=S)n(Cc2ccccc2)c1N	AI-2 QS modul -86
O=C(NC1CCCCN(Cc2ccc(Cl)cc2)C1=O)c1ccc2ccccc2c1 (stereo unspecified)	none (no result: AI-2 QS modul, HSP90 inh, PG9 binder, HSF1 inhib, GAA850 FXN act)
CCC(=O)c1ccc2c(c1)OCCO2	none
O=Cc1c(-c2ccc(Cl)cc2)oc2ccc(O)cc12	HSF1 inhib -55.1 (no result: HSP90 inh)
COc1ccc(-n2cccc2/C=C2/NC(=O)N(c3cccc(Cl)c3)C2=O)cc1	HSF1 inhib -62.7
O=C(N/N=C/c1ccncc1)c1cccc(N/N=C/c2ccncc2)c1	none
Cc1ccc(S(=O)(=O)Nc2cc(Cl)c(O)c3ncccc23)cc1	AI-2 QS modul -227
Cc1ccc(F)cc1-c1cc(C(=O)NCc2cc(C(F)(F)F)cc(C(F)(F)F)c2)[nH]n1	none (no result: AI-2 QS modul, HSP90 inh, HSF1 inhib)
COCCn1c(C)cc(C(=O)CSc2nnc3ccccn23)c1C	HSP90 inh 49.8, HSF1 inhib -51.2
Cc1cc(C(=O)Cn2nc(C(=O)O)c3ccccc3c2=O)c(C)n1-c1ccc(F)cc1	HSP90 inh 16.8
CC(c1nc2ccccc2[nH]1)N(C(=O)C1=NNC(=O)CC1)c1ccccc1 (stereo unspecified)	none (no result: AI-2 QS modul, HSP90 inh, HSF1 inhib, GAA850 FXN act)
COC(=O)[C@]12C[C@H](CC(=O)N3CCC(c4ccccc4)CC3)C(=O)N(CCc3ccc(OC)c(OC)c3)C1=C[C@H](COCc1ccccc1)O[C@@H]2C	none (no result: AI-2 QS modul, HSP90 inh, PG9 binder, HSF1 inhib, GAA850 FXN act)
Cc1ccc(CNCc2ccccc2Cl)cc1	none
COc1ccc(C(=O)NNC(=S)NC(=O)c2cccc([N+](=O)[O-])c2)cc1	AI-2 QS modul -85.1 (no result: HSP90 inh)
O=C(COC(=O)COc1ccccc1)Nc1ncc([N+](=O)[O-])s1	none (no result: AI-2 QS modul, HSP90 inh, HSF1 inhib)
CCOC(=O)c1c(S(=O)(=O)Nc2ccc(C)cn2)c(C)n(C)c1C	SMARCA2 act 7.9
COc1c([N+](=O)[O-])c(=O)oc2ccccc12	HSF1 inhib -72.4
CC(C)c1onc(C(=O)N2CCN(C(c3ccccc3)c3ccccc3)CC2)c1[N+](=O)[O-]	HSF1 inhib -56.8
Oc1ccc(N=Nc2ccccc2C(F)(F)F)c2cccnc12	HSF1 inhib -66
COc1ccc(C(C#N)N2N=C(C)CC2c2ccccc2)cc1OC (stereo unspecified)	none (no result: AI-2 QS modul)
COc1ccc(OCc2cnc(Cl)s2)cc1	GAA850 FXN act 17.3
O=C(CSc1nc2ccccc2[nH]1)NN=Cc1ccccc1C(=O)O	none (no result: AI-2 QS modul, HSP90 inh, PG9 binder, HSF1 inhib, GAA850 FXN act)
COCCNC(=S)N(C)[C@H]1C[C@H]2c3[nH]c4c(-c5ccccc5)cccc4c3CCN2C[C@H]1[C@H](C)O	none (no result: AI-2 QS modul, HSP90 inh, HSF1 inhib, GAA850 FXN act)
CCCCC1=CC2=C(c3ccco3)C(=O)C(C)(OC(=O)c3ccc(OC)cc3)C(=O)C2=CN1C1CCCC1 (stereo unspecified)	none (no result: HSP90 inh, PG9 binder, GAA850 FXN act, SMARCA2 act)
Cc1cc(C)c(N(C(=O)c2csnn2)C(C(=O)NC2CCCC2)c2ccncc2)c(C)c1 (stereo unspecified)	HSF1 inhib -76.0
Nc1sc(Cc2ccccc2)cc1C(=O)c1c(-c2ccccc2)[nH]c2ccccc12	none (no result: AI-2 QS modul, HSP90 inh, HSF1 inhib, GAA850 FXN act)
O=C(COc1ncnc2ccccc12)NCCc1ccccc1	none
COc1ccc2cc3c(N)nn(C(=O)Cc4c[nH]c5ccccc45)c3nc2c1	HSF1 inhib -54
O=C(CSc1ccccn1)Nc1nonc1[N+](=O)[O-]	AI-2 QS modul -88
Nc1cc(=O)[nH]c(SCC(=O)NNC(=O)c2ccccc2)n1	none (no result: HSP90 inh)
CCCn1c(N2CCN(CC(=O)NCc3cccs3)CC2)nc2ccccc21	HSF1 inhib -72
COc1ccc2c(c1)nc(-c1cccc(Br)c1)c(=O)n2C(c1ccccn1)c1nc2ccccc2[nH]1 (stereo unspecified)	SMARCA2 act 7.9 (no result: AI-2 QS modul, HSP90 inh, HSF1 inhib, GAA850 FXN act)
O=C1NC(=Nc2cccc(O)c2)S/C1=C\c1cccnc1	SMARCA2 act 7.9
CC(C)Nc1nnc(Sc2ccc(Cl)cc2[N+](=O)[O-])s1	HSF1 inhib -50
CCOc1cc(CNCC2CCCN2CC)cc(Cl)c1OC (stereo unspecified)	HSF1 inhib -73.7
Cc1ccc2c(c1)-c1nc3ccccc3cc1C2=NC1CCCCC1	SMARCA2 act 9.5 (no result: AI-2 QS modul, HSF1 inhib)
O=C(Nc1ccccc1)C(=O)Nc1cccnc1	HSP90 inh 16.3
O=C(CCl)N(c1ccc(Cl)cc1)c1c[nH]c2ccccc12	HSF1 inhib -92.8
CCOc1ccccc1C=NNC(=O)c1cccc2ccccc12	none (no result: AI-2 QS modul, HSP90 inh)
CCNC(=O)N(C)C[C@H]1N[C@@](CC)(C(=O)OC)[C@H]2C(=O)N(Cc3ccccc3)C(=O)[C@@H]12	none (no result: AI-2 QS modul, HSP90 inh, HSF1 inhib)
CCn1c(=NC(=O)c2cccc(N3C(=O)CCC3=O)c2)sc2c(OC)ccc(OC)c21	none
Nc1nc(Cl)nc2c1ncn2[C@H]1C[C@H](O)[C@@H](CO)O1	AI-2 QS modul -157.9
O=C(/C(=C(\[O-])c1ccccc1)[n+]1ccc2ccccc2c1)c1ccc([N+](=O)[O-])cc1	HSF1 inhib -64
CN1CCc2c(sc(/N=C/c3cc(Cl)ccc3O)c2C#N)C1	HSF1 inhib -51.9
CCN(C)C1CN(Cc2cn(CCCC(=O)OC)nn2)S(=O)(=O)C1 (stereo unspecified)	none (no result: AI-2 QS modul, HSP90 inh, HSF1 inhib, GAA850 FXN act)
O=C(Cc1ccc(Cl)cc1)NNC(=S)NC(=O)c1cccnc1	AI-2 QS modul -87.6
COc1ccc(NC(=O)C2=Cc3cccc(OC)c3OC2)cc1	SMARCA2 act 7.8 (no result: HSF1 inhib)
COc1ccc(N2CCCN(CC(=O)Nc3ccccc3C)CC2)cc1	none (no result: AI-2 QS modul, HSP90 inh, PG9 binder, HSF1 inhib, GAA850 FXN act)
CCCC[C@@H]1CNC(=O)C(=O)N1CCc1cccc2ccccc12	HSF1 inhib -68.7 (no result: HSP90 inh, PG9 binder, GAA850 FXN act, SMARCA2 act)
COC(=O)C1=C(C)N(Cc2ccc(C(F)(F)F)cc2)C(=NCc2ccccc2C(F)(F)F)NC1c1ccc(C(F)(F)F)cc1 (stereo unspecified)	none (no result: AI-2 QS modul, HSP90 inh, HSF1 inhib, GAA850 FXN act)
O=C(NCc1cccnc1)c1c[nH]c2cc3c(cc2c1=O)OCCO3	HSP90 inh 16.4
Cc1cc(C(=O)CN2C(=O)NC(C)(CC(C)C)C2=O)c(C)n1-c1ccc2c(c1)OCO2 (stereo unspecified)	none
Cc1cccc(C(=O)Nc2ccn(C)n2)c1	none (no result: AI-2 QS modul, HSP90 inh, HSF1 inhib)
COc1cc([N+](=O)[O-])cc(/C=N/NC(=O)c2ccc(NC(=O)c3ccc(C)cc3)cc2)c1O	HSF1 inhib -58
C/C(CC(=O)Nc1ccc(Cl)cc1C(F)(F)F)=N\NC(=O)c1ccccn1	none
CN(Cc1ccco1)C(=O)CN1C(=O)C2(OCCCO2)c2ccccc21	none (no result: AI-2 QS modul, HSP90 inh, PG9 binder, HSF1 inhib, GAA850 FXN act)
C[C@@H]1OC(C2CCCCC2)N(C)[C@H]2C[C@H]3c4[nH]c5c(-c6ccccc6)cccc5c4CCN3C(=O)[C@@H]12 (stereo partly specified)	none (no result: AI-2 QS modul, HSP90 inh, HSF1 inhib, GAA850 FXN act)
COC(=O)[C@]12C[C@H](CC(=O)NCC34CC5CC(CC(C5)C3)C4)C(=O)N(Cc3ccc4c(c3)OCO4)C1=C[C@H](C(C)(C)C)O[C@@H]2C	none (no result: AI-2 QS modul, HSP90 inh, HSF1 inhib, GAA850 FXN act)
Cc1nc2cc[nH]n2c(=O)c1CCc1ccccc1	none (no result: AI-2 QS modul, HSP90 inh, HSF1 inhib, GAA850 FXN act)
O=C(CNC(=O)c1ccc(Br)cc1)c1ccccc1	none
O=S1(=O)N[C@@H](Cc2ccccc2)COc2cc(NC3CC3)ccc21	none (no result: AI-2 QS modul, HSP90 inh, HSF1 inhib, GAA850 FXN act)

Screens as filed in PubChem.
